From PubChem BioAssay AID1832 (Broad Institute, 2009)
About 1,100 (0.37%) of roughly 300,000 compounds were called active.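 Rule for the calls: active = inhibition past about -25% in most replicates, and total fluorescence under double the plate's negative control median (limit read from the data); inconclusive = replicates evenly split on the limit, or fluorescence at least double controls; inactive = too little inhibition in most replicates.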 This excerpt belongs to a sample that is enriched for actives.

Target: Zinc finger protein mex-5 (Caenorhabditis elegans) (UniProt Q9XUB2)
Experiment: MEX-5 zinc finger RNA-binding disruptors – biochemical, C. elegans, fluorescence polarization, MLPCN library, primary screen (AID 1832);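 note: 0% = DMSO and -100% = 5 µM competing unlabeled TCR2 RNA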
Conditions: MEX-5/FITC-TCR2 RNA binding, at 10 µM, hits give low values

Zinc finger protein mex-5 (Caenorhabditis elegans), sequence (Q9XUB2 whole entry, looked up): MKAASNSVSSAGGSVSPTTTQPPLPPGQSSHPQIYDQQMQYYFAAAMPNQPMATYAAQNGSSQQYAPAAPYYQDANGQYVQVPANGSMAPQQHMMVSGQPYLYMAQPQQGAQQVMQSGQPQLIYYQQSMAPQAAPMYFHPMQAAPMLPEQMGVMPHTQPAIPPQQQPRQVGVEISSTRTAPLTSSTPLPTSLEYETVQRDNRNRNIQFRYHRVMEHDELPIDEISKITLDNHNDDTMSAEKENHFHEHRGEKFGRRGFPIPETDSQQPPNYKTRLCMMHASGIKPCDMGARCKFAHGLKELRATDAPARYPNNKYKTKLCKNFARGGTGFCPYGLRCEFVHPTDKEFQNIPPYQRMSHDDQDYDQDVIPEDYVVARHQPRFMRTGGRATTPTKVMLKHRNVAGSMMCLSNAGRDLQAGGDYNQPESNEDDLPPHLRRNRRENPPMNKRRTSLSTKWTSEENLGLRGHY

Activity score (negative = inhibition of binding), inactive:
CCOc1ncccc1C(=O)NCCc1ccc(OC)cc1 -0.435%, CCCNC(=O)N1CCC(c2ccc3c(c2)OCO3)CC1 2.15%, COc1cccc(NC(=O)CSc2nnc(-c3cccnc3)o2)c1 -0.46%, Fc1ccc(/C=N/Nc2nc(-c3cccnc3)nc3ccccc23)cc1 4.03%, Cn1c(Nc2ccccc2)cc(=O)n(C)c1=O -3.14%, O=C1Cc2ccccc2Sc2ccc(Cl)cc21 -1.6%, O=C(CCCN1C(=O)/C(=C\c2ccco2)SC1=S)Nc1cccc2ccccc12 -4.74%, O=C(NCC1CCCO1)C1CCN(C2CCN(C(=O)C3CCCCC3)CC2)CC1 (stereo not given) -0.223%, CC1(C)Cc2nc3sc4c(SCC(=O)NC(c5ccccc5)c5ccccc5)ncnc4c3cc2CO1 -0.0678%, COC(=O)c1ccc(COc2ccc(/C=C/C(=O)c3ccc(OC)c(CSCC(=O)O)c3)cc2OC)cc1 -5.72%, CC(OC(=O)c1ccc2noc(-c3ccccc3)c2c1)C(N)=O (stereo not given) -5.27%, COc1ccc(C(=O)OCC(=O)NCC2CCCO2)cc1[N+](=O)[O-] (stereo not given) 0.621%, COc1ccccc1OCCOc1ccc(/C=C2\C(=N)N3N=C(C)SC3=NC2=O)cc1 0.998%, COc1ccc(/C=C2/C(=O)N(c3ccccc3)N=C2C)c(OC)c1 1.89%, CN(C)/C=C1/Nc2ccccc2C1=O -9.39%, Oc1ccc(-c2onc3ccc(Cl)cc23)cc1 -1.78%, CCN1C(=O)c2cccc3c(N)ccc1c23 1.15%, CCCn1nc(C(=O)NNC(=O)CSCC(=O)Nc2cc(C)on2)c2ccccc2c1=O -9.23%, O/N=C1\CC2(Cc3nonc31)OCCO2 2.02%, C/[N+]([O-])=C\c1ccc([N+](=O)[O-])o1 -3.97%, Cc1c(NC(=O)c2cccnc2)c(=O)n(-c2ccccc2)n1C 0.492%, Cc1ccccc1NC(=S)NC(=O)Cc1ccc(Cl)cc1 0.984%, CC1=C(C(N)=O)C(c2ccc(F)cc2)n2nc(CCCO)nc2N1 (stereo not given) -1.99%, COc1ccc(C(=O)O/N=C(\N)c2ccccn2)cc1[N+](=O)[O-] -0.00548%, CCCCn1nc(C(=O)Nc2ccc(S(=O)(=O)Nc3ncccn3)cc2)c2ccccc2c1=O 2.51%, COc1ccc(CC(=O)Nc2c(C(N)=O)oc3ccccc23)cc1 0.725%, COc1ccc(CNC(=O)COc2cccnc2[N+](=O)[O-])cc1 0.235%, CCN1C(=NCC(C)C)N[C@@H](CCc2ccccc2)[C@H](C(=O)NCC(C)C)[C@H]1C 0.663%, O=C(Nc1ccc(F)cc1)C(=O)c1cn(CC(=O)N2CCOCC2)c2ccccc12 -1.93%, O=C(COC(=O)CCOc1ccccc1)Nc1cc(S(=O)(=O)N2CCCCC2)ccc1Cl -0.682%, COc1ccc(CNC(=O)c2cc3c(=O)n4ccccc4nc3n(CC3CCCO3)c2=N)cc1 (stereo not given) -4.96%, CCCCn1c(N)c(N(Cc2ccccc2OC)C(=O)COc2cc(C)ccc2Cl)c(=O)[nH]c1=O -0.677%, COc1ccccc1NC(=O)CCSc1nnc(-c2ccc(O)cc2)o1 -2.37%, COc1ccc(CCNS(=O)(=O)c2cc3c(cc2C)NC(=O)CO3)cc1OC 0.926%, O=C1N/C(=C/c2cccn2-c2ccccc2)C(=O)N1c1cccc(Cl)c1 3.72%, COc1ccc(-c2cc(=O)c3c(O)cc(O[C@@H]4O[C@H](CO[C@@H]5O[C@@H](C)[C@H](O)[C@@H](O)[C@H]5O)[C@@H](O)[C@H](O)[C@H]4O)cc3o2)cc1O 0.902%

Activity score (negative = inhibition of binding), active:
CN1C(=O)/C(=C/c2ccco2)SC1=Nc1cccc(C(=O)O)c1 -30.7%, NS(=O)(=O)c1ccc(-c2ccc(/C=C3\SC(=O)NC3=O)o2)cc1 -76.4%, COc1ccc(-c2onc3ccc(C(C)=O)cc23)cc1 -69.7%, CCn1c(=N)c(S(=O)(=O)c2ccc(F)cc2)cc2c(=O)n3ccccc3nc21 -29.2%, CCCn1nc(C(=O)Nc2ccc3nc(C)sc3c2)c2ccccc2c1=O -34.8%, COc1cc(/C=C2/C(=O)ON=C2C)ccc1OCc1ccccc1F -63.3%, Clc1cc(-c2ccc(/C=N/n3cnnc3)o2)ccc1Br -34%, O=C(/C=C/c1ccc([N+](=O)[O-])o1)NNC(=O)c1ccc(F)cc1 -26.8%, Cc1cccc(N=Nc2c(O)[nH]c3ccc(F)cc23)c1 -37.8%
